Screening data: PubChem BioAssay, National Center for Advancing Translational Sciences (NCATS)
The list is not random: actives were taken first. Their share in the collection is about 4.6%.
D1 potentiator: potentiators of human D1 dopamine receptor; P21728; potentiation, % at 10 µM; 360,000 tested, 0.036% active; AID 504651; HEK293 TREx D1 cells, calcium flux, dopamine EC20 potentiation; in the data active = potentiation above about 30%
Target sequence (P21728 whole entry, looked up): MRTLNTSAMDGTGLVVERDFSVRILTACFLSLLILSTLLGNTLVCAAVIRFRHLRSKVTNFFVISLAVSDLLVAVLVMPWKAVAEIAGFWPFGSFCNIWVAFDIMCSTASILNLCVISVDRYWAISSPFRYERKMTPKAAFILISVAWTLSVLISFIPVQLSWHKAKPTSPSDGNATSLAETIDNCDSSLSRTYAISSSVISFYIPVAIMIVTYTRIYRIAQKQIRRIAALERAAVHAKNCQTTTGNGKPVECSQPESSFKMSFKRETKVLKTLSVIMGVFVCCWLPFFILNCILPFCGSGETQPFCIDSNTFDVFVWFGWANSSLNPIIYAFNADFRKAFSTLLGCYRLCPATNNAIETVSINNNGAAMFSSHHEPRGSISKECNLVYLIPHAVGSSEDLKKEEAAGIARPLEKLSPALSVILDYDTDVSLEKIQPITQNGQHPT
TRHR agonist: agonists of human TRH receptor. 360,000 tested, 0.18% active. activation, % at 2 µM. P34981. AID 493084. TRHR cells, calcium flux fluo-8, FDSS agonist mode
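Steps: seed TRHR cells overnight; add fluo-8 no-wash Ca dye, RT 30 min–1.5 h; record 10 s baseline; pin-transfer compounds; monitor fluorescence 1 cycle/s for the agonist window. Calcium increases flag candidate agonists.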
TRHR enhancer: TRH receptor (human) allosteric enhancement. P34981. enhancement, % at 2 µM. TRHR cells, fluo-8 calcium fluorescence, EC20 TRH enhancement. AID 493056. 360,000 tested, 0.66% active; in the data active = enhancement above about 30%
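Enhancer read-out: after compound pinning and an initial kinetic agonist-mode read, an EC20 of TRH (10 nM final) was injected and fluo-8 calcium signal (Ex 480/Em 530) followed at 1 s/cycle for 100 cycles in TRHR-expressing cells.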
D1 antagonist: blocks dopamine activation of the human D1 receptor. HEK293 TREx D1 cells, calcium flux, dopamine EC80; active compounds read low. 360,000 tested, 3.2% active. activity change, negative = inhibition, % at 10 µM. P21728. AID 504652; in the data active = activity change below about -30%
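HEK293 T-REx cells expressing inducible, force-coupled D1 receptor; no-wash Ca dye, 30–90 min RT. Cmpd → 180 s read at 1 Hz → EC80 DA → 180 s read.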
D1 ag: agonists of human D1 dopamine receptor | P21728 | HEK293 T-REx D1 cells, calcium flux, agonist mode | activation, % at 2 µM | 360,000 tested, 1% active | AID 504660
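Agonism was scored from calcium flux recorded over 180 s (1 read/s) after pintool compound addition, following a 10-cycle baseline. Cells were inducible force-coupled HEK293 TREx D1, plated overnight at 30 C and loaded with no-wash calcium dye.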
Hits are given with their value; – = inactive; · = no result shown. Rule as the data show it, unless noted: active = activation above about 30%; inactive = the rest.

SMILES	D1 potentiator	TRHR agonist	TRHR enhancer	D1 antagonist	D1 ag
CN1CCN(c2ccc(/C=C3\C(=O)NC(=S)N(c4cccc(Br)c4)C3=O)o2)CC1	–	–	–	–	90.4
O=C1NC(=O)C(CCc2ccncc2)(Cc2cccc(Cl)c2Cl)C(=O)N1c1ccc(Br)cc1 (stereo not given)	–	–	–	-76	–
Cc1ccc(Cn2cccc(C(=O)Nc3ccc(C)c(Cl)c3)c2=O)cc1	–	–	–	·	–
CC1(C)CSC(=NCc2ccccc2)N1	36	77	–	-38	152
COc1ccc2c3c([nH]c2c1)C(C)=NCC3	–	–	–	–	–
CCCCc1nc2ccccc2c(=O)n1-c1ccccc1O	–	–	–	–	–
C=CCN1C(=O)C2(C(C(=O)OCC)=C(N)Oc3ccccc32)c2c1c1ccccc1oc2=O (stereo not given)	–	–	–	–	–
CCOC(=O)C1=C(N)Oc2c(c(=O)oc3ccccc23)C12C(=O)N(C)c1ccccc12 (stereo not given)	–	–	–	-67	–
Cc1cc(-c2ccccc2)cc(-c2ccccc2)[n+]1CCc1ccccc1	–	–	–	-42.5	–
COc1cc(O)c(C(=O)O)c(-c2cc(O)c(O)cc2C)c1	–	–	–	-30.9	–
Cc1cccc(Cn2cccc(C(=O)Nc3nc4ccccc4s3)c2=O)c1	–	–	–	·	–
Cc1ccccc1Cn1cccc(C(=O)Nc2nc3ccccc3s2)c1=O	–	–	–	–	–
Cc1ccc(Cn2nnnc2CN2CCC(n3nnc4cc(C)ccc43)CC2)cc1	–	–	–	–	–
CCOc1cccc(N2C(=O)/C(=C/c3ccco3)C(=O)NC2=S)c1	–	–	34.3	–	–
Brc1ccc(Oc2ccc(Br)cc2Br)c(Br)c1	–	–	–	·	–
Cc1cc(O)c2c3c(c(=O)oc2c1)CCC(C)C3 (stereo not given)	–	–	–	-35	37
CCCCN1C(=O)NC(=O)C2(Cc3c(nc4c(C)cccn4c3=O)N3CCc4ccccc4C32)C1=O (stereo not given)	–	–	–	–	38
O=[N+]([O-])c1ccc(NC2CCCC2)c2ccncc12	–	–	35	–	–
O=[N+]([O-])c1ccc(NC2CCN(Cc3ccccc3)CC2)c2ccncc12	–	–	–	–	–
CCNC(=O)NC(=O)C(C)OC(=O)c1c(C)nn(Cc2ccccc2Cl)c1Cl (stereo not given)	–	–	–	-35.3	–
CN1C(=O)C(=Cc2ccc(N3CCCCC3)o2)C(=O)N(C)C1=S	–	–	–	–	85.4
Cc1c(CC(=O)N2C[C@H]3C[C@@H](C2)c2cccc(=O)n2C3)c(=O)oc2c(C)c(O)ccc12	–	–	–	–	–
COc1ccc(N2C(=O)/C(=C/c3ccc(N(C)C)o3)C(=O)NC2=S)cc1	–	–	–	–	35.4
O=c1[nH]c(O)c(C=Nc2ccccc2[N+](=O)[O-])c(=O)[nH]1	–	–	–	-47	–
C/C(=C\c1ccc(N(C)C)cc1)[N+](=O)[O-]	–	–	–	–	–
SMILES	D1 potentiator	TRHR agonist	TRHR enhancer	D1 antagonist	D1 ag
CSc1ccc(/C=C/c2nc3ccccc3c(=O)n2-c2cccc(Cl)c2C)cc1	–	–	–	–	–
CSc1ncc(C(=O)Nc2ccc(Cl)cc2C(=O)c2ccccc2)c(C)n1	–	–	–	–	–
COc1ccccc1N1CCN(CCc2ccccc2)CC1	–	–	–	-46.9	–
Cc1cc(C)cc(OCC(=O)Nc2ccc(Cl)cc2C(=O)c2ccccc2)c1	–	–	–	–	–
CCN1CCN(Cc2ccc(OC(F)(F)F)cc2)CC1	–	–	–	-33.6	–
COc1ccc(CC(C)NCCC(c2ccccc2)c2ccccc2)cc1 (stereo not given)	–	–	–	–	43.3
CCOC(=O)C(O)(c1ccc(NC(=S)NC(=O)c2ccc(Cl)cc2Cl)cc1)C(F)(F)F (stereo not given)	–	–	–	–	44.2
Cc1c(CCN)ccc2c1[nH]c1ccccc12	–	–	–	-37.9	–
